Values joined by “and” are separate entries in the source; they are usually repeats but may differ in a detail not shown here. Equal entries are not always repeated. In all, about 5,500 compounds went through this assay and about 2,000 (36%) were called active. About 18% were inconclusive and are not listed. No stated cut-off is given here; in the data, active means normalized growth mostly below about 0.91 (no sharp cut-off); inconclusive means no clear call, values can overlap the other calls; inactive means mostly above about 0.92. The list shows a part of the results.
Test: chemical genetic growth profiling, strain panel (AID 1159580);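 further: tested at 20 µM; growth read once vehicle control cultures reached saturation at 30 °C; 1 = growth at the plate median or of vehicle wells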
Conditions: growth OD

Measured: normalized growth

Cc1nc2ccccn2c(=O)c1CCN1CCC(C(=O)c2ccc(F)cc2)CC1
inactive: S. cerevisiae deletion strains, locus YJR075W, strain HOC1, stronger effect = lower value 0.974 and 1.01 | S. cerevisiae deletion strains, locus YKL009W, strain mrt4, stronger effect = lower value 1.01 | S. cerevisiae deletion strains, locus YKL068W, stronger effect = lower value 1 | S. cerevisiae deletion strains, locus YKL085W, strain MDH1 (second series), stronger effect = lower value 1.03 | S. cerevisiae deletion strains, locus YKL085W, strain MDH1, stronger effect = lower value 1.03 | S. cerevisiae deletion strains, locus YKL160W, strain elf1, stronger effect = lower value 0.991 | S. cerevisiae deletion strains, locus YKL190W, strain CNB1, stronger effect = lower value 1.02 | S. cerevisiae deletion strains, locus YKR001C, strain vps1, stronger effect = lower value 0.995 | S. cerevisiae deletion strains, locus YKR026C, strain gcn3, stronger effect = lower value 0.98 | S. cerevisiae deletion strains, locus YKR091W, strain srl3, stronger effect = lower value 0.994 | S. cerevisiae deletion strains, locus YLL001W, strain dnm1, stronger effect = lower value 0.997 | S. cerevisiae deletion strains, locus YLL026W, stronger effect = lower value 0.989 | S. cerevisiae deletion strains, locus YLL041C, strain sdh2, stronger effect = lower value 0.991 | S. cerevisiae deletion strains, locus YLR027C, strain aat2, stronger effect = lower value 1 | S. cerevisiae deletion strains, locus YLR039C, strain RIC1, stronger effect = lower value 1.03 | S. cerevisiae deletion strains, locus YLR058C, strain SHM2, stronger effect = lower value 1.02 | S. cerevisiae deletion strains, locus YLR102C, strain apc9, stronger effect = lower value 0.993 | S. cerevisiae deletion strains, locus YLR113W, strain HOG1, stronger effect = lower value 1.01 | S. cerevisiae deletion strains, locus YLR221C, strain rsa3, stronger effect = lower value 1 | S. cerevisiae deletion strains, locus YLR258W, strain gsy2, stronger effect = lower value 0.986 | S. cerevisiae deletion strains, locus YLR262C, strain YPT6 (second series), stronger effect = lower value 0.954 | S. cerevisiae deletion strains, locus YLR262C, strain YPT6, stronger effect = lower value 1.05 | S. cerevisiae deletion strains, locus YLR268W, strain sec22, stronger effect = lower value 0.995 | S. cerevisiae deletion strains, locus YLR320W, strain mms22, stronger effect = lower value 1 | S. cerevisiae deletion strains, locus YLR330W, strain CHS5, stronger effect = lower value 1.02 | S. cerevisiae deletion strains, locus YLR342W, strain FKS1 (second series), stronger effect = lower value 0.988 | S. cerevisiae deletion strains, locus YLR342W, strain FKS1, stronger effect = lower value 0.988 | S. cerevisiae deletion strains, locus YLR357W, strain rsc2, stronger effect = lower value 0.924 | S. cerevisiae deletion strains, locus YLR370C, strain arc18, stronger effect = lower value 0.991 | S. cerevisiae deletion strains, locus YLR371W, strain rom2, stronger effect = lower value 0.989 | S. cerevisiae deletion strains, locus YLR384C, strain iki3, stronger effect = lower value 0.985 | S. cerevisiae deletion strains, locus YLR418C, strain cdc73, stronger effect = lower value 1.01 | S. cerevisiae deletion strains, locus YML016C, strain PPZ1, stronger effect = lower value 1.02 | S. cerevisiae deletion strains, locus YML032C, strain rad52, stronger effect = lower value 0.985 | S. cerevisiae deletion strains, locus YML120C, strain ndi1, stronger effect = lower value 1 | S. cerevisiae deletion strains, locus YML124C, strain tub3, stronger effect = lower value 0.995 | S. cerevisiae deletion strains, locus YMR058W, strain fet3, stronger effect = lower value 1 | S. cerevisiae deletion strains, locus YMR078C, strain ctf18, stronger effect = lower value 0.994 | S. cerevisiae deletion strains, locus YMR125W, strain sto1, stronger effect = lower value 0.962 | S. cerevisiae deletion strains, locus YMR129W, stronger effect = lower value 0.998 | S. cerevisiae deletion strains, locus YMR205C, strain PFK2, stronger effect = lower value 0.985 | S. cerevisiae deletion strains, locus YMR223W, strain ubp8, stronger effect = lower value 0.966 | S. cerevisiae deletion strains, locus YMR231W, strain pep5, stronger effect = lower value 0.977 | S. cerevisiae deletion strains, locus YMR307W, strain GAS1, stronger effect = lower value 1.01 and 1 | S. cerevisiae deletion strains, locus YNL067W, strain RPL9B, stronger effect = lower value 1.04 | S. cerevisiae deletion strains, locus YNL071W, strain lat1, stronger effect = lower value 0.993 | S. cerevisiae deletion strains, locus YNL128W, strain TEP1, stronger effect = lower value 1.02 and 1.01 | S. cerevisiae deletion strains, locus YNL153C, strain GIM3, stronger effect = lower value 1.06 | S. cerevisiae deletion strains, locus YNL175C, strain NOP13, stronger effect = lower value 1.01 | S. cerevisiae deletion strains, locus YNL183C, strain NPR1, stronger effect = lower value 0.979 | S. cerevisiae deletion strains, locus YNL197C, strain WHI3, stronger effect = lower value 1.03 | S. cerevisiae deletion strains, locus YNL209W, strain ssb2, stronger effect = lower value 0.994 | S. cerevisiae deletion strains, locus YNL224C, strain SQS1, stronger effect = lower value 1.01 | S. cerevisiae deletion strains, locus YNL233W, strain BNI4, stronger effect = lower value 1.03 | S. cerevisiae deletion strains, locus YNL248C, strain rpa49, stronger effect = lower value 0.979 | S. cerevisiae deletion strains, locus YNL250W, strain rad50, stronger effect = lower value 0.999 | S. cerevisiae deletion strains, locus YNL271C, strain bni1, stronger effect = lower value 0.977 | S. cerevisiae deletion strains, locus YNL298W, strain CLA4, stronger effect = lower value 0.987 | S. cerevisiae deletion strains, locus YNL307C, strain MCK1, stronger effect = lower value 0.987 | S. cerevisiae deletion strains, locus YNL322C, strain KRE1 (second series), stronger effect = lower value 0.966 | S. cerevisiae deletion strains, locus YNL322C, strain KRE1, stronger effect = lower value 1.02 and 1.01 | S. cerevisiae deletion strains, locus YNR049C, strain mso1, stronger effect = lower value 0.995 | S. cerevisiae deletion strains, locus YNR052C, strain pop2, stronger effect = lower value 0.974 | S. cerevisiae deletion strains, locus YOL006C, strain TOP1, stronger effect = lower value 1.09 | S. cerevisiae deletion strains, locus YOL012C, strain htz1 1.02 | S. cerevisiae deletion strains, locus YOL147C, strain pex11, stronger effect = lower value 0.997 | S. cerevisiae deletion strains, locus YOR001W, strain rrp6, stronger effect = lower value 1.01 | S. cerevisiae deletion strains, locus YOR061W, strain CKA2, stronger effect = lower value 1.02 | S. cerevisiae deletion strains, locus YOR069W, strain VPS5, stronger effect = lower value 1.02 | S. cerevisiae deletion strains, locus YOR070C, strain gyp1, stronger effect = lower value 0.988 | S. cerevisiae deletion strains, locus YOR080W, strain dia2, stronger effect = lower value 0.981 | S. cerevisiae deletion strains, locus YOR083W, strain WHI5 (second series), stronger effect = lower value 1.02 | S. cerevisiae deletion strains, locus YOR083W, strain WHI5, stronger effect = lower value 0.946 | S. cerevisiae deletion strains, locus YOR106W, strain vam3, stronger effect = lower value 0.994 | S. cerevisiae deletion strains, locus YOR136W, strain idh2, stronger effect = lower value 0.996 | S. cerevisiae deletion strains, locus YOR144C, strain elg1, stronger effect = lower value 0.997 | S. cerevisiae deletion strains, locus YOR184W, strain ser1, stronger effect = lower value 0.988 | S. cerevisiae deletion strains, locus YOR231W, strain MKK1, stronger effect = lower value 1.04 | S. cerevisiae deletion strains, locus YOR265W, strain rbl2, stronger effect = lower value 0.989 | S. cerevisiae deletion strains, locus YOR270C, strain vph1, stronger effect = lower value 1.01 | S. cerevisiae deletion strains, locus YOR290C, strain snf2, stronger effect = lower value 0.989 | S. cerevisiae deletion strains, locus YOR316C, strain cot1, stronger effect = lower value 0.999 | S. cerevisiae deletion strains, locus YPL051W, strain arl3, stronger effect = lower value 0.987 | S. cerevisiae deletion strains, locus YPL055C, strain LGE1, stronger effect = lower value 1.09 | S. cerevisiae deletion strains, locus YPL078C, strain atp4, stronger effect = lower value 0.989 | S. cerevisiae deletion strains, locus YPL106C, strain sse1, stronger effect = lower value 0.963 | S. cerevisiae deletion strains, locus YPL240C, strain hsp82, stronger effect = lower value 0.983 | S. cerevisiae deletion strains, locus YPL241C, strain CIN2, stronger effect = lower value 1.02 | S. cerevisiae deletion strains, locus YPL256C, strain CLN2, stronger effect = lower value 1.05 | S. cerevisiae deletion strains, locus YPR119W, strain clb2, stronger effect = lower value 1 | S. cerevisiae deletion strains, locus YPR141C, strain kar3, stronger effect = lower value 1 | S. cerevisiae deletion strains, locus YPR163C, strain tif3, stronger effect = lower value 0.992 | S. cerevisiae deletion strains, locus YPR167C, strain met16, stronger effect = lower value 0.991 | S. cerevisiae deletion strains, strain wtn01, stronger effect = lower value 1.02 | S. cerevisiae strains, strain wild type, stronger effect = lower value 1.01

— PubChem BioAssay AID1159580 (chemical genetic matrix, 2015)
